These results are taken from PubChem BioAssay (NCI).

Molecules are shown by their SMILES. About 83,000 compounds went through this panel and 20% of them were active in at least one assay; those are over-represented in the sample as a whole.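 Percent growth is the endpoint: 0 to 100 indicates growth inhibition (40 means 60% inhibition), 0 means no net growth, and negative values indicate cell death.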 Values without a mark were called inactive. Active and inactive are the calls of the source.

The test system of the test is HT29 colon. The experiment in a line: NCI-60 one-dose screen, 48 h (100 = growth as untreated, 0 = no growth, -100 = all killed). Particulars: 10 µM unless noted. How it is done:
Growth inhibition of the HT29 human tumor cell line is measured as a screen for anti-cancer activity. Cells are grown in 96 well plates and exposed to the test compound for 48 hours. Compounds are tested at a single concentration, which is 10^-5 M for most compounds. The reported endpoint is percent growth (GI% or GIPRCNT), where numbers from 0 - 100% represent growth inhibition, and numbers from -100% - 0 represent cell death. For example, a value of 40 represents 60% growth inhibition. A value of 0 means no net growth occurred over the course of the experiment. A value of -40 indicates 40% of cells at the beginning of the experiment died by the end of the experiment. A value of -100 means all cells are dead at the end of the experiment.
NCI-60 Human Tumor Cell Lines Screen was performed using the standard one-dose NCI protocol, which is described in more detail at https://dtp.cancer.gov/discovery_development/nci-60/default.htm.
Compounds with GIPRCNT values below 10 were considered active. Activity score was based on GIPRCNT using the following formula: […]
Score is 0 for GIPRCNT values of 100 or above, 50 for GIPRCNT values of 0, and 100 for GIPRCNT values of -100.
With `O=C(COc1ccc(/C=C2\Oc3ccccc3C2=O)cc1)Nc1nccs1`, the growth is 107%.

On to `CCOC(=O)C1=C(c2ccccc2)N=C2N(c3ccccc3)N=C(C(C)=O)N2C1c1ccc(Br)cc1` (stereo not given), for which the growth is 85.1%.

On to `Clc1ccc(C2=Nn3c(nnc3-c3cc(Cl)cc(Cl)c3Cl)SC2)cc1`, for which the growth is 6.41% (active).

`Cc1cc(C(=O)Nc2cc(Nc3ncccc3-c3ncnc4nc[nH]c34)ccc2F)cc(C(C)(C)C#N)c1`: the growth was 24.1%.

Turning to `Nc1ncnc2c1N=C(c1ccc([N+](=O)[O-])cc1)CC(c1ccc3c(c1)OCO3)N2` (stereo not given), the growth was 97.3%.

As for `Cc1[nH]c(C(=O)Nc2ccccc2OC2CCNC2)c(Cl)c1Cl` (stereo not given), the growth is 77.8%.

Turning to `C#CCOc1cc(/C=N/Nc2nc(-c3ccc(OC)cc3)cs2)ccc1O`, the growth was 92.6%.

With `COc1cc2c(cc1OC)CC[N+](CCC[N+](C)(C)C)=C2`, the growth is 88.5%.

Consider `CNC1=C(Br)C(=O)c2c(C(=O)OC)c(C)nc(C)c2C1=O`, for which the growth is 19.8%.

Turning to `COc1ccc(-c2nc(SCCC(C)C)nc(N/N=C(/C)c3ccc(N)cc3)c2C#N)cc1`, the growth was 104%.

Regarding `O=C(CSc1nnc(-c2ccc(Cl)c(Cl)c2)n1-c1ccccc1)Nc1ccc(C(=O)/C=C/c2ccc(Cl)cc2)cc1`, the growth is 85.9%.

Consider `CN(C)CCOc1nc2c3cc([N+](=O)[O-])ccc3nn2c2ccccc12`, for which the growth is 26.1%.

Regarding `O=C1C(Nc2ccc(Br)cc2)=C(I)C(=O)c2ncccc21`, the growth is 54.7%.

With `CCOc1ccccc1NC(=O)CCC(=O)OC`, the growth was 89.7%.

`C=C1C(=O)O[C@H]2[C@H]1CC/C(COC(=O)NCc1ccc(Cn3c(=O)sn(CCCC)c3=O)cc1)=C\CC[C@@]1(C)O[C@@H]21`: the growth was 0.335% (active).

For `Oc1cccc(-c2nc(-c3n[nH]c(=S)n3-c3ccccc3)cc3c2[nH]c2ccccc23)c1`, the growth was 6.61% (active).

For `CN(C)c1ccc(/C=C/C2=[N+](C)c3ccccc3C2(C)C)cc1`, the growth is 12.5%.

For the compound `CCCN1C2CCC1/C(=C\c1ccc(OC)cc1)C(=O)/C2=C/c1ccc(OC)cc1`, the growth was 58%.

`O=C(Nc1ncc(Cc2ccccc2)s1)c1cc(-c2ccccc2)nc2ccccc12`: the growth is 104%.

For `O=C(Oc1ccccc1)c1cc(O)c(O)c(O)c1`, the growth was 85.7%.

For `O=C(Nc1ncc(Cc2ccccc2Cl)s1)c1ccc2c(c1)OCCO2`, the growth is 6.05% (active).

Turning to `COc1cc(NC(=O)c2cncnc2Nc2ccc3c(ccn3Cc3cccc(F)c3)c2)cc(OC)c1`, the growth was 20%.

As to `Cc1ccc2c(c1)CC(O)CC1C(=O)N(CCO)CC(=O)N21` (stereo not given), the growth was 96.1%.

For `COC(=O)[C@@H](Cc1c[nH]c2ccccc12)NC(=O)[C@H](Cc1ccccc1)NCc1ccncc1`, the growth was 87.5%.

With `CC(C)=CCC[C@](C)(O)C1CC[C@]2(C)[C@@H]1CC[C@@H]1[C@@]3(C)CC/C(=N\OCCC#N)C(C)(C)[C@@H]3CC[C@]12C` (stereo not given in full), the growth is 65.1%.

For `CC1=NC(=S)NC(c2ccccc2)/C1=C1/CC(c2ccccc2O)NN1` (stereo not given), the growth was 105%.

Regarding `CCCNNC(=O)c1ccc(CNC(=O)/C=C/c2ccccc2)cc1`, the growth was 10.8% [2.5 µM].

As for `Cn1cc(-c2csc(-c3cn(C)c4ccc(F)cc34)n2)c2cnccc21`, the growth was -66.8% (active).

Turning to `c1ccc(-c2cn3nc(-c4c[nH]c5ccccc45)sc3n2)cc1`, the growth is 86%.

`CN1C(=O)N(C)C2C1NN=c1s/c(=C\c3ccc(F)cc3)c(=O)n12` (stereo not given): the growth is 2.74% (active).

In the case of `O=C1CCc2c(sc3[nH]c(=S)n(-c4cc(C(F)(F)F)cc(C(F)(F)F)c4)c(=O)c23)C1`, the growth was 0.73% (active).

For the compound `O=C1/C(=C/c2ccc(-c3ccc(Cl)cc3)o2)SC(=S)N1CCc1ccc(O)cc1`, the growth was 25.2%.

For the compound `Cc1ccc(-c2nnc(SCc3nc(N)nc(Nc4ccccc4F)n3)n2-c2ccccc2)cc1`, the growth is 98.5%.

With `CN1CCN(CCCNC(=O)c2c3c(n4ccccc24)C(=O)c2ncccc2C3=O)CC1`, the growth is 0.534% (active).

For `O=C(Nc1ccc(Oc2cccc(F)c2)c(Cl)c1)c1cnccn1`, the growth is 9.13% (active).

As for `CC1(C)CCC[C@]23C(=O)O[C@](O)(C(=O)C4=C[C@@](C)(/C=C/CCCc5ccc6ccc7cccc8ccc5c6c78)CC[C@@]42O)[C@@H]13`, the growth was -69.5% (active).

Regarding `COc1cc(/C=N/NC(=O)c2ccc3nc(-c4ccc(Cl)cc4)[nH]c3c2)cc(OC)c1OC`, the growth is 39.9%.

For `Cc1ccc(NC(=O)c2ccc(Nc3ncnc4c3cnn4-c3cccc(F)c3)cc2)cc1`, the growth is 98.8%.

For the compound `C#CCOc1ccc(C2=NN(CCCC)C3N=C(Cl)c4ncn(CCCC)c4N23)cc1OCC#C` (stereo not given), the growth was 96.9%.

As for `CCOC(=O)C1=CCC(n2cc(F)c(=O)[nH]c2=O)O1` (stereo not given), the growth is 105%.
